The values that follow come from PubChem BioAssay (NCI).

Compounds without any hit were thinned out: in the full panel of roughly 83,000, 20% have a hit.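 Single-concentration screen, 48 h exposure, 96-well plates. Endpoint: percent growth. Below 10 = active.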 A number with no mark means an inactive call. The source made the active and inactive calls.

Among the test systems are HCT-15 colon; HT29 colon; SNB-75 CNS; SNB-19 CNS; U251 CNS; PC-3 prostate; SK-MEL-5 melanoma; UACC-62 melanoma; SK-MEL-28 melanoma.
Common to all, as to assay: NCI-60 one-dose screen, 48 h (100 = growth as untreated, 0 = no growth, -100 = all killed)
Common to all, as to settings: 10 µM unless noted

Turning to `Brc1ccc2[nH]cc(-c3nc(-c4c[nH]c5ncccc45)cs3)c2c1`, the growth with HCT-15 colon is -32.3% (active); in the assay with HT29 colon, 9.69% (active); in the assay with SNB-75 CNS, 37.3%; in the assay on SNB-19 CNS it was 68.8%; in the assay on U251 CNS, 27.7%; with PC-3 prostate, 38.1%. Also, the growth is 54.7% in the assay with SK-MEL-5 melanoma, 41.9% in the assay with UACC-62 melanoma and 71.6% in the assay on SK-MEL-28 melanoma.

`COc1ccc(-c2nc3ncccn3c2-c2nc3ccc(Br)cc3[nH]2)cc1`: the growth with HCT-15 colon is 84.6%; with HT29 colon, 88.9%; in the assay on SNB-75 CNS, 86.8%; with SNB-19 CNS, 89.9%; in the assay with U251 CNS it was 89.7%; in the assay on PC-3 prostate it was 65.5%. Besides, the growth was 74.9% in the assay with SK-MEL-5 melanoma, 76.5% in the assay on UACC-62 melanoma and 92.6% in the assay on SK-MEL-28 melanoma.

For the compound `O=c1c(CNc2ccc(S(=O)(=O)Nc3nccs3)cc2)coc2ccccc12`, the growth with HCT-15 colon was 99.9%; in the assay with HT29 colon, 101%; in the assay on SNB-75 CNS it was 73.8%; with SNB-19 CNS, 95.4%; with U251 CNS, 95.4%; in the assay on PC-3 prostate, 107%. The growth was 98.3% with SK-MEL-5 melanoma, 97.9% with UACC-62 melanoma and 121% with SK-MEL-28 melanoma.

In the case of `C=C(C)[C@@H]1CC[C@]2(/C=N/Nc3ccncc3)CC[C@]3(C)[C@H](CC[C@@H]4[C@@]5(C)CCCNC(C)(C)[C@@H]5CC[C@]43C)[C@@H]12`, the growth is 68.4% in the assay with HCT-15 colon; 18.6% in the assay on HT29 colon; 90.5% with SNB-75 CNS; 94.7% in the assay on SNB-19 CNS; 67.9% in the assay on U251 CNS; 47.3% in the assay on PC-3 prostate. For the same compound, the results for the growth in the assay with SK-MEL-5 melanoma, in the assay with UACC-62 melanoma and in the assay on SK-MEL-28 melanoma were 81.7%, 88.1% and 95.4%, respectively.

As for `O=C1C(=O)c2ccccc2C(O)=C1CCCc1ccc(C2CCCCC2)cc1`, the growth was 41.4% with HCT-15 colon; 41.8% in the assay on HT29 colon; 54.9% in the assay with SNB-75 CNS; 39.9% in the assay with SNB-19 CNS; 45.4% with U251 CNS; 39.2% with PC-3 prostate. The growth in the assay on SK-MEL-5 melanoma was 20.6%; in the assay on UACC-62 melanoma, 47.9%; in the assay on SK-MEL-28 melanoma, 47.4%.

Take `O=C1/C(=C\C(Cl)=C/c2ccc([N+](=O)[O-])cc2)SC(=S)N1CCc1ccc(O)cc1`: the growth is -49.9% (active) with HCT-15 colon; -15.3% (active) in the assay on HT29 colon; -27.7% (active) in the assay with SNB-75 CNS; -59.7% (active) in the assay with SNB-19 CNS; -88% (active) with U251 CNS; -14.8% (active) with PC-3 prostate. Besides, the growth in the assay with SK-MEL-5 melanoma is -78.9% (active); with UACC-62 melanoma it was -30.8% (active); in the assay on SK-MEL-28 melanoma it was -61.2% (active).

With `COc1cc(-c2c(C#N)c(-c3cccs3)nc3c2c(-c2ccccc2)nn3-c2ccccc2)ccc1O`, the growth is 73.5% in the assay with HCT-15 colon; 74.8% in the assay on HT29 colon; 79.8% in the assay with SNB-75 CNS; 98.9% in the assay on SNB-19 CNS; 78.3% in the assay with U251 CNS; 66% in the assay with PC-3 prostate. Moreover, the figures for the growth in the assay on SK-MEL-5 melanoma, in the assay on UACC-62 melanoma and in the assay on SK-MEL-28 melanoma were 94.9%, 83.5% and 96.1%, respectively.
